# Reference: PubChem BioAssay AID2685 (National Center for Advancing Translational Sciences (NCATS), 2010)
# Among all 320,000 compounds or so, about 2,100 (0.66%) were called active. About 53% were inconclusive and are not listed. Calls follow the shape of the dose curve; as a rule, active = well fitted inhibition curve with a large enough effect in the signal ratio, with a control signal flat (not every such curve was filed as active); inconclusive = small, poorly fitted or top-dose-only effect, or effect the other way, or a change in a side signal; inactive = flat fitted curve, though single readings scatter; the % refers to the signal ratio. What follows is part of a selection rich in actives, with near analogues and random picks from the rest.
# Experiment: qHTS Assay for Lipid Storage Modulators in Drosophila S3 Cells;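 as to cell number change: cells counted by Cell Tracker Red CMTPX staining in the red channel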
# Conditions: BODIPY lipid droplet fluorescence, 18-24 h, cells fed with added oleic acid; cell number change: measured here: cell count max response; series mostly up to 46.1 µM
# Method in brief: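 Drosophila S3 cells loaded with oleic acid (400 uM, as added) and compounds at several concentrations; lipid droplets imaged by 488-nm laser-scanning cytometry, 500–530 nm intensity and object ratio to cell channel. Percent activity normalized to 20 uM Triacsin C.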
# Potency is read from the fitted curve at half-maximal effect.
Structure (SMILES),Potency,cell number change [%]
Clc1nnc(N2CCCCC2)c2ccccc12,inactive,–
COc1ccc(-n2nc(C(=O)NCC(=O)N3CCN(Cc4ccccc4)CC3)c3ccccc3c2=O)c(OC)c1,inactive,10.3
CCCNC(=O)Nc1cccc(NC(C)=O)c1,inactive,-9.94
CCOc1ccc(N(CC(=O)NC2CC3CCC2C3)S(=O)(=O)c2ccccc2)cc1 (stereo not given),inactive,16.1
CC(C)c1c(C(=O)N/N=C/c2cccc(OCc3ccc(F)cc3)c2)nnn1-c1nonc1N,inactive,11.8
C=CCOc1c(CNC2CCCC2)cc(Cl)cc1OC,inactive,36.7
CCOC(=O)c1sc(=NC(=O)c2ccc(OC)c(OC)c2)n(C)c1C,inactive,0.273
CCC(C)N(C(=O)Cn1nnc(-c2ccc(F)cc2)n1)C1CCS(=O)(=O)C1 (stereo not given),inactive,8.11
O=c1[nH]c2ccccc2nc1Cc1ccccc1,inactive,-29.6
Cc1ccc(C)n1NC(=O)c1ccccc1,inactive,1.97
CC(=O)N1CCN(c2ccc(NC(=O)c3ccco3)cc2)CC1,inactive,-9.52
COc1ccccc1NC(=O)Cc1cccc2ccccc12,inactive,-14.6
COc1ccc(C)cc1NS(=O)(=O)c1ccc2c(c1)N(C(C)=O)CCO2,inactive,6.45
CC(C)COc1ccc(C/C(N)=N/n2cnnc2)cc1,20.6 µM (active),-24.2
COc1ccc(N2CCN(C(=O)CCNS(=O)(=O)c3cc(Br)cnc3N)CC2)cc1,inactive,–
Cc1ccc(C(=O)C(OC(=O)CCC(=O)Nc2cccc(C)c2)c2ccccc2)cc1 (stereo not given),inactive,-1.69
CCCc1cc(=O)oc2c(C)c(OCC(=O)NCCCN3CCOCC3)ccc12,inactive,7.37
O=C(CN1C(=O)CSC1=O)Nc1ccc(N2CCOCC2)cc1,20.6 µM (active),–
Cc1nc(CNC(=O)CC2C(=O)NCCN2Cc2ccc(F)cc2)cs1 (stereo not given),inactive,20.2
O=C1NC(=S)N/C1=C/c1ccc(Oc2ccc(C(F)(F)F)cc2[N+](=O)[O-])c(Cl)c1,inactive,-6.9
COc1ccc(C(=O)Nc2cc(OC)nc(OC)n2)cc1,inactive,-3.14
O=C1C2CCCN2C(c2cccs2)N1c1ccc(Cl)cc1 (stereo not given),inactive,6.57

Structure (SMILES),Potency,cell number change [%]
Cc1ccc2c(c1)c1nnc(SCC(=O)NC3CC3)nc1n2C,5.8 µM (active),0.855
COc1cccc(/C(O)=C2/C(=O)C(=O)N(CCN(C)C)C2c2ccc(Br)cc2)c1 (stereo not given),2.31 µM (active),3.06
O=C(O)c1cccnc1NC1CCCC1,20.6 µM (active),-16
COc1ccc(Nc2nc(Cl)nc(Nc3ccc(OC)cc3OC)n2)c(OC)c1,inactive,-11.9
C#CCOc1ccc(C2C3=C(CC(C)(C)CC3=O)N(CC(=O)O)C3=C2C(=O)CC(C)(C)C3)cc1,inactive,-0.525
CCc1ccc(N(CC(=O)NC(C)(C)C)C(=O)CCC(=O)Nc2ccccn2)cc1,inactive,19.3
Cc1ccc(NS(=O)(=O)c2cc(C(=O)N3CCN(C)CC3)ccc2C)cc1C,inactive,–
CCCCn1c(SCC(=O)NCc2ccco2)nc2c1c(=O)n(C)c(=O)n2C,inactive,-2.87
CNC(=S)N(CCCn1ccnc1)Cc1c(F)cccc1Cl,3.26 µM (active),21.2
O=C(N1CCN=C1SCc1cccnc1)C12CC3CC(CC(C3)C1)C2,inactive,–
CCOc1ccccc1CNCc1ccc(C(=O)O)cc1,inactive,10.5
COc1cc(NC(=O)CCc2nnc3ccc(N4CCN(c5cccc(OC)c5)CC4)nn23)cc(OC)c1,inactive,-21.5
Cc1cc(C)c(NC(=O)c2cc(C(=O)O)ccc2C(=O)O)c([N+](=O)[O-])c1,inactive,2.4
COc1ccccc1Nc1nnc(SCC(=O)c2cc(C)n(CC3CCCO3)c2C)s1 (stereo not given),inactive,4.55
Cc1ccc(S(=O)(=O)c2c(O)c3ccc(C(=O)O)cc3[nH]c2=O)cc1,11.6 µM (active),-5.9
O=C(C1=C(O)C(=O)N(CC2CCCO2)C1c1ccccc1Cl)c1ccco1 (stereo not given),6.51 µM (active),-3.95
O=C(C1CCC1)N1CCc2cc(S(=O)(=O)N3CCN(c4ccccn4)CC3)ccc21,inactive,-12.3
CCOc1ccc(S(=O)(=O)NCC2CCCO2)cc1NC(=O)c1ccccc1F (stereo not given),inactive,23.9
CC(=O)N1c2ccc(S(=O)(=O)N3CCCC3)cc2CC1C(=O)NCc1ccc(N(C)C)cc1 (stereo not given),inactive,12.7
CCOc1cccc(CNCCO)c1OCc1ccc(Cl)cc1,inactive,-0.0822
C=CCn1c(SC(C)CC)nc(O)cc1=O (stereo not given),inactive,–
O=C(O)CCc1ccc(-c2cccs2)n1NC(=O)c1ccc(O)cc1,inactive,6.61

Structure (SMILES),Potency,cell number change [%]
CCN1CCc2c(sc(NC(=S)NC(=O)c3ccc(Cl)cc3)c2C(N)=O)C1,inactive,6.82
Cc1cccc(OC2CCN(Cc3c(C(=O)N4CCCC4)nc4ccccn34)CC2)c1,inactive,17.9
COC(=O)c1ccc(NC(=O)CCc2nnc3ccc(N4CCC5(CC4)OCCO5)nn23)cc1,inactive,-17.4
O=c1[nH]cnc2c1cnn2Cc1ccccc1Cl,inactive,–
CN(C)S(=O)(=O)N1CCN(c2cc(Cl)ccc2Cl)CC1,inactive,-20.4
O=C(CCCOc1ccccc1)Nc1cccc(S(=O)(=O)N2CCCCCC2)c1,0.651 µM (active),-1
Fc1cccc(NC(=S)N2CCc3ccccc32)c1,inactive,-4.05
COc1ccc(Nc2c3c(nc4ccccc24)CCC3)cc1,inactive,21.3
CCC1C(=O)N=C(SCC(=O)Nc2ccc(S(N)(=O)=O)cc2)NC1=O (stereo not given),6.51 µM (active),-37.4
CC(NS(=O)(=O)c1ccc(OCC(=O)NCc2cccnc2)cc1)c1ccccc1 (stereo not given),0.651 µM (active),-6.31
CCOc1ccc(CCNC(=O)c2cc(C)nc3ccccc23)cc1OCC,inactive,1.62
COC(=O)Nc1ccc(S(=O)(=O)N2CCN(c3ccc(F)cc3)CC2)cc1,inactive,–
O=C(CCN1C(=O)COc2ccccc21)N1CCN(c2ccccc2)CC1,inactive,0.131
O=S(=O)(c1ccccc1)c1nnn2c1nc(NC1CCN(Cc3ccccc3)CC1)c1ccccc12,inactive,0.895
COCCn1c(SCC(=O)Nc2cc(C)cc(C)c2)nc2ccccc2c1=O,2.06 µM (active),-20.8
c1ccc(-c2csc3ncnc(NCc4ccccn4)c23)cc1,inactive,-13.1
CCOC(=O)c1cc(NC(=O)CN2CCCC2)cc(C(=O)OCC)c1,2.31 µM (active),-1.35
O=C(c1ccc(NS(=O)(=O)c2cccc([N+](=O)[O-])c2)cc1)N1CCN(C(=O)c2ccco2)CC1,9.2 µM (active),1.34
Cc1ccc(C)c(NC(=O)C2CCCN2S(=O)(=O)c2ccc3c(c2)n(C)c(=O)c(=O)n3C)c1 (stereo not given),inactive,7.23
O=C(NCc1csc(-c2cccs2)n1)Nc1ccc(C(F)(F)F)cc1,inactive,-0.569
